# According to PubChem BioAssay (NCI):
# Compounds without any hit were thinned out: in the full panel of roughly 83,000, 20% have a hit.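 For each line, cells grew in 96-well plates with the test compound present at a single concentration for 48 hours.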 A number with no mark means an inactive call. Calls of active or inactive are those of the source. The calls were made as follows: active = growth percent below 10; inactive = the rest.
# Assays:
# Experiment in all cases: NCI-60 one-dose screen, 48 h (100 = growth as untreated, 0 = no growth, -100 = all killed)
# HCT-15 colon = details: 10 µM unless noted
# HT29 colon = details: 10 µM unless noted
# SNB-75 CNS = details: 10 µM
# SNB-19 CNS = details: 10 µM unless noted
# U251 CNS = details: 10 µM unless noted
# PC-3 prostate = details: 10 µM unless noted
# SK-MEL-5 melanoma = details: 10 µM unless noted
# UACC-62 melanoma = details: 10 µM unless noted
# LOX IMVI melanoma = details: 10 µM unless noted
# SK-MEL-28 melanoma = details: 10 µM unless noted
# SK-MEL-2 melanoma = details: 10 µM unless noted
# EKVX NSCLC = details: 10 µM unless noted
# SN12C renal = details: 10 µM unless noted
# UO-31 renal = details: 10 µM unless noted
# TK-10 renal = details: 10 µM unless noted
# ACHN renal = details: 10 µM unless noted
# CAKI-1 renal = details: 10 µM unless noted
# A498 renal = details: 10 µM unless noted
# CCRF-CEM leukemia = details: 10 µM unless noted
# MOLT-4 leukemia = details: 10 µM unless noted
Compound,growth (HCT-15 colon),growth (HT29 colon),growth (SNB-75 CNS),growth (SNB-19 CNS),growth (U251 CNS),growth (PC-3 prostate),growth (SK-MEL-5 melanoma),growth (UACC-62 melanoma),growth (LOX IMVI melanoma),growth (SK-MEL-28 melanoma),growth (SK-MEL-2 melanoma),growth (EKVX NSCLC),growth (SN12C renal),growth (UO-31 renal),growth (TK-10 renal),growth (ACHN renal),growth (CAKI-1 renal),growth (A498 renal),growth (CCRF-CEM leukemia),growth (MOLT-4 leukemia)
O=[N+]([O-])c1ccc(-c2cn(-c3ccccc3)c(-c3ccccc3)n2)cc1,95.2%,98.6%,70.7%,36.3%,58.6%,48.1%,128%,83.1%,94.3%,96.7%,74.8%,88.7%,77.6%,55%,108%,95.1%,87.7%,82%,27.3%,62.7%
COc1ccc(C2C(C#N)=C(N)Oc3c2ccc2ccccc32)cc1 (configuration not stated),28.3%,34.1%,,46.7%,35.4%,39.9%,31.2%,23.6%,27.1%,52.2%,24.8%,73.8%,51.5%,38.8%,81%,52.5%,30.8%,0% (active),24.2%,31.7%
Cc1nn(-c2ccc(Cl)cc2)c2ncnc(N/N=C/c3cccc([N+](=O)[O-])c3)c12,100%,90.7%,99.2%,96.4%,82.3%,39%,105%,109%,93.4%,105%,99%,84%,101%,72.3%,93.3%,108%,76.4%,85.5%,20.5%,15.4%
COc1ccncc1S(=O)(=O)NC(=O)Nc1ccc(Cl)c(Cl)c1,101%,102%,78.3%,96.8%,94.9%,91.9%,120%,66.7%,64.9%,120%,92.9%,84.7%,94.5%,66.7%,113%,85.2%,84.4%,96.3%,81.7%,83.5%
COc1cc(/C=C/C(=O)c2c(C)nc3ccccc3c2C)ccc1OCCCCOc1cc2c(cc1OC)C(=O)N1CCC[C@H]1C=N2,-79.6% (active),-73.3% (active),-100% (active),-90.1% (active),-97.8% (active),-24.6% (active),-100% (active),-99.2% (active),-92.2% (active),,-100% (active),-26% (active),-29.6% (active),-93.9% (active),-48.4% (active),-80.7% (active),-34.5% (active),-84.5% (active),-36.8% (active),-44.7% (active)
Cc1cc(N/N=C/c2nc(-c3ccc(Br)cc3)oc2C)c2cc(Br)ccc2n1,6.22% (active),-16.1% (active),,41.7%,-9.51% (active),77.2%,92.9%,73.9%,-37.6% (active),24.7%,99%,90.9%,26.8%,58.7%,82%,64.9%,88.3%,85.7%,-4.62% (active),
COc1ccc(C2NN=C3c4ccccc4CCC32)cc1 (configuration not stated),40%,44.5%,48.3%,,80.4%,66.6%,15.2%,49.9%,72.5%,,78.1%,64.3%,84.4%,54.1%,76.4%,93.4%,21.9%,58.2%,13.4%,16.8%
CCCCOc1ccc(/C=C2/SC(N3CCOCC3)=NC2=O)cc1OCC,98.6%,104%,,90.8%,95.2%,87.1%,98.7%,88.6%,89.1%,97.4%,102%,90.8%,85.2%,79.4%,116%,96%,84.8%,90.2%,90%,
COc1cc(C2NN=C3c4ccccc4CCC32)cc(OC)c1OC (configuration not stated),72.4%,105%,59.8%,79.3%,94.7%,75.2%,72.2%,69.8%,82.4%,101%,76.9%,72.6%,77.7%,41.4%,94.1%,80.3%,65%,89.6%,1.98% (active),60.5%
Oc1ccc2cc(Br)ccc2c1-c1c(O)ccc2cc(Br)ccc12,67.7%,11.2%,,78.3%,65%,42.1%,72.8%,61.4%,61.8%,65.5%,74.9%,57.6%,60.7%,24.3%,52%,23.1%,40.2%,72%,45%,40.2%
COc1cc2c(cc1OCCCN1CCN(CCCn3c4ccccc4c4ccccc43)CC1)N=C[C@@H]1CCCN1C2=O,-44.6% (active),-17.2% (active),-98.9% (active),-49.8% (active),-99.1% (active),-64.7% (active),-100% (active),-87.3% (active),-91.2% (active),-98.3% (active),-78.1% (active),-86.8% (active),-47.9% (active),-91.7% (active),-79.6% (active),-100% (active),-75% (active),-96.9% (active),-11.4% (active),-39.6% (active)
CCCCCCCCCCCCNC(=O)[C@H]1CSC(c2ccsc2)N1 (some centres not stated),-71.4% (active),-74% (active),,-80% (active),-94.2% (active),-88.9% (active),36.5%,-93.5% (active),-89.5% (active),-88% (active),-91% (active),-84% (active),-87% (active),-99.6% (active),-91.6% (active),-68.7% (active),-13.7% (active),106%,-43.2% (active),
O=c1ccn(-c2ncnc3nc[nH]c23)cc1,102%,109%,80.6%,98.4%,95.5%,96.6%,114%,92.8%,96.3%,,90.9%,91.4%,90.3%,67%,86.4%,99.3%,74.6%,87.6%,89.7%,96%
Cc1ccc2ccccc2c1C[n+]1ccccc1,107%,92%,,101%,83.6%,83.4%,110%,99.8%,94.5%,110%,111%,58.2%,98.4%,84%,88.4%,106%,92.8%,79.3%,,
COc1cc(-c2ncn(/C=C\C(=O)OC(C)C)n2)cc(C(F)(F)F)c1,3.97% (active),-14% (active),-29.3% (active),11.8%,5.83% (active),18.2%,-38.4% (active),-10.9% (active),-73% (active),-18.3% (active),-10% (active),43.6%,12.9%,3.53% (active),-8.8% (active),11.5%,14.3%,-53.8% (active),11.5%,2.48% (active)
Clc1ccc(-c2nc3ccccc3s2)cc1Cl,96.6%,97.2%,,93.6%,86.9%,89%,89.8%,88.2%,88.4%,106%,94.8%,85.3%,92.3%,72.3%,81.5%,93.3%,83.9%,77%,,
